From PubChem BioAssay (NCATS)
Inconclusive results are not listed. A call without a number means that no potency is given here. Active and inactive are the calls of the source. Calls come from the whole dose curve; as a rule, active = well fitted inhibition curve with a large enough effect; inconclusive = small, poorly fitted or top-dose-only effect; inactive = flat fitted curve, though single readings scatter.

test: P-glycoprotein substrates identified in KB-8-5-11 adenocarcinoma cell line, qHTS therapeutic library screen (AID 1346987); conditions: KB-8-5-11 (P-gp overexpressing) viability, CellTiter-Glo, 72 h; series mostly up to 44.5 µM; note: nearly all actives have a fitted effect of over 65% in size
Summary of the method: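 Steps: plate 500 KB-8-5-11 cells/well in DMEM + 10% FCS (colchicine removed); pin compounds in dose-response; incubate 72 h, 37 degree C, 5% CO2; add CellTiter-Glo, 5 min; read luminescence.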
Potency is the fitted concentration of half-maximal effect.

Structure (SMILES)	Potency
CN(C)C1CCN(C(=O)c2ccc(NC(=O)Nc3ccc(-c4nc(N5CCOCC5)nc(N5CCOCC5)n4)cc3)cc2)CC1	inactive
COc1ccc(C(=O)n2c(C)c(Cc3cccc(O[C@@H](C)C(=O)O)c3)c3cc(OC(F)(F)F)ccc32)cc1	inactive
O=C(OCC1=CC(O)C2C=CO[C@@H](O[C@@H]3O[C@H](CO)[C@@H](O)[C@H](O)[C@H]3O)C12)c1ccccc1 (some centres undefined)	inactive
O=S(=O)(NCC1CC1)c1ccc(Nc2nccc(N3CCCc4cc(O)ccc43)n2)cc1	9.2 µM (active)
CC1(C(=O)O)CCCC2(C)C3=CCC4CC3(CCC12)CC4CO (centres undefined)	inactive
Nc1nc(Nc2ccc(S(N)(=O)=O)cc2)n(C(=S)Nc2c(F)cccc2F)n1	1.16 µM (active)
CC1CCC2(C=O)C(CO)=CCCC2C1(C)CC(=O)O (centres undefined)	inactive
C/C=C(\C)C(=O)O[C@H]1[C@@H](O[C@]2(COC(=O)CC(C)C)O[C@H](COC(=O)C(C)CC)[C@@H](OC(C)=O)[C@@H]2O)O[C@H](COC(C)=O)[C@@H](O)[C@@H]1O (some centres undefined)	inactive
COC(=O)C1=CO[C@@H](O[C@@H]2O[C@H](CO)[C@@H](O)[C@H](O)[C@H]2O)[C@@H]2[C@@](C)(O)[C@@H](OC(=O)/C=C/c3ccc(O)cc3)C[C@]12O	inactive
CCOC(=O)c1sc(NC(=O)[C@H](C(C)C)n2c(=O)[nH]c3ccccc3c2=O)nc1C	inactive
COC(=O)C12CCC(C)C(C)C1C1=CCC3C4(C)CCC(OC(C)=O)C(C)(C)C4CCC3(C)C1(C)CC2 (centres undefined)	inactive
COc1ccc(C2(O)CCC(N3CC[C@@H](NC(=O)CNC(=O)c4cccc(C(F)(F)F)c4)C3)CC2)cn1 (some centres undefined)	inactive
CC(C)Oc1ccc(C(=O)NC(CNC(=O)CN(C)C)Cc2ccc(-c3cn4cccc(C(C)O)c4n3)cc2)cc1Cl (centres undefined)	6.51 µM (active)
CC(C)(C)OC(=O)N1CCC(OCc2nc(-c3ccncc3)no2)CC1	inactive
CC(=O)OC1C(=O)C2(C)C(O)CC3OCC3(OC(C)=O)C2C(OC(=O)c2ccccc2)C2(O)CC(OC(=O)C(O)C(NC(=O)c3ccccc3)c3ccccc3)C(C)=C1C2(C)C (centres undefined)	1.3 µM (active)
CNC(=O)c1ccccc1Nc1nc(Nc2ccc(N3CCNCC3)cc2)ncc1Cl	0.461 µM (active)
C=C[C@H]1CN2CC[C@H]1C[C@@H]2C(O)c1ccnc2ccc(OC)cc12 (some centres undefined)	inactive
CC(=O)c1ccc(O[C@@H]2O[C@H](CO)[C@@H](O)[C@H](O)[C@H]2O)cc1	inactive
CC1=CC(=O)[C@]2(O[C@@H]3O[C@@H](C)[C@H](O)[C@@H](O)[C@H]3OC(=O)/C=C/c3ccccc3)C=CO[C@@H](O[C@@H]3O[C@H](CO)[C@@H](O)[C@H](O)[C@H]3O)[C@H]12	inactive
CC(C)c1nnc(-c2ccc(-c3ccccc3)nc2)n1-c1cccc2nonc12	inactive

Structure (SMILES)	Potency
CC(=O)OC[C@@]12C(=O)C[C@@H](C)[C@]3(C[C@@H](c4ccoc4)O[C@H]3OC(C)=O)[C@H]1CCC[C@]21CO1	inactive
C/C1=C\[C@H]2OC(=O)[C@@H](C)[C@@H]2CC/C(C(=O)O)=C/CC1	inactive
CC1(C)CCCC2(C)C1CC(=O)C13CC(CCC12)C(O)(CO)C3 (centres undefined)	inactive
COc1cc(N2CCC(N3CCN(C)CC3)CC2)ccc1Nc1ncc(Cl)c(-c2c[nH]c3ccccc23)n1	0.517 µM (active)
CC/C=C/CC1=C(CCCCC(CCC(=O)O)OC(C)=O)CCC1=O (centres undefined)	inactive
CC(NC(=O)CCc1nc2ccccc2c(=O)[nH]1)c1ccccc1 (centres undefined)	inactive
C/C=C/c1ccc(O[C@@H]2O[C@H](CO)[C@@H](O)[C@H](O)[C@H]2O)c(OC)c1	inactive
COc1cc(Br)c(Nc2nc(-c3c(C)nc4ncccn34)cs2)c(Br)c1	2.31 µM (active)
CC(C)(O)CC(CO)NC(=O)CC(O)CC(=O)Cc1ccccc1 (centres undefined)	inactive
CNC(=S)NS(=O)(=O)c1cc(CCNC(=O)c2cc(Cl)ccc2OC)ccc1OC	inactive
CCNC(=O)Nc1ncc(-c2cc(-c3c(C)cc(OC)cc3C)nc(-c3cnccn3)n2)s1	inactive
CN[C@@H]1[C@H](O[C@H]2[C@H](O[C@@H]3[C@@H](O)[C@H](O)[C@@H](N=C(N)N)[C@H](O)[C@H]3N=C(N)N)O[C@@H](C)[C@]2(O)C=O)O[C@@H](CO)[C@H](O)[C@H]1O	inactive
CC(=O)NC1C(OC(C)(C)C2CCC3(C)C=C(C4CCC5C4(C)CC(O)C4OC(C(C)(C)O)CCC45C)CCC3O2)OC(CO)C(O)C1O (centres undefined)	inactive
C/C=C/C=C/C(=O)N1CC[C@]23c4ccccc4N[C@H]4N(C)c5cccc6c5[C@@]42CCN([C@H]6C2OC2(C)C)[C@H]13 (some centres undefined)	inactive
CC(C)CC1NC(=O)C(C)NC(=O)C(CC(C)C)OC(=O)CCCNC1=O (centres undefined)	inactive
O=C(O)c1ccccc1NC(=O)N1CCC(c2ccccc2C(F)(F)F)CC1	inactive
OC[C@H]1O[C@@H](O[C@H]2[C@H](OCc3ccccc3)O[C@H](CO[C@@H]3OC[C@@H](O)[C@H](O)[C@H]3O)[C@@H](O)[C@@H]2O)[C@H](O)[C@@H](O)[C@@H]1O	inactive
COc1c2ccoc2cc2oc(CO[C@@H]3O[C@H](CO)[C@@H](O)[C@H](O)[C@H]3O)cc(=O)c12	inactive
Cc1cc(C(N)=O)ccc1-n1c(CCC(=O)O)ccc1-c1ccc(-n2ccnc2)cc1	inactive
